# TRPM1 prom inh: inhibitors of MITF-dependent TRPM1 promoter reporter, primary screen, cell-based, SK-MEL-5, single point, luciferase. SK-MEL-5 TRPM1 promoter luciferase, 24 h. inhibition, % at 12.5 µM. 330,000 tested, 0.83% active;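 active means mean inhibition across replicates of 60% or more, whatever share of single replicates reaches that level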
# EBV LMP1 NFkB: EBV LMP1-driven NF-kappaB luciferase reporter inhibitors, primary screen, cell-based, luminescence, single point | inhibition, % at 12.5 µM | AID 504558, 2011 | 350,000 tested, 0.69% active | LMP1-induced NF-kappaB luciferase reporter cells; in the data active means inhibition above about 41%;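 further: 0% = neutral control wells and 100% = reference inhibitor control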
# TWEAK Fn14 block: inhibitors of TWEAK-Fn14 signaling, primary screen, luciferase reporter cells, uHTS; TWEAK-stimulated Fn14 reporter cells, luciferase luminescence, 8 h; inhibition, % at 10 µM; 360,000 tested, 2% active; in the data active means inhibition above about 50%
# HIF-2a block: HIF-2a reporter inhibitors, primary screen, luminescence, 786-0 RCC cells. 786-0 RCC cells HIF-2a reporter, luciferase luminescence, overnight. inhibition, % at 18.8 µM. 360,000 tested, 0.72% active;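 active means inhibition of the luminescence signal of 40% or more relative to plate controls, in a single-dose primary screen at 18.75 µM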
# Shn3 inh set2: reduction of Shn3 3'UTR firefly luciferase signal, primary screen, Schnurri-3 inhibitor project, cell-based, Clone20 osteoblasts, set 2 | Clone20 osteoblast Shn3 3'UTR firefly luciferase, 24 h | inhibition, % at 12.5 µM | 360,000 tested, 0.52% active;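 active means mean inhibition of at least 75% with every replicate also reaching 75%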;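 further: 0% = median of neutral control wells and 100% = pilot-screen positive control compound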
# TROY signal inh: inhibitors of TROY-driven NF-kB signaling, primary screen, Q293 LMP1-TROYcd cells, NF-kB luciferase, uHTS | Q293 LMP1-TROYcd NF-kB luciferase reporter, 4 h | AID 1347056, 2019 | inhibition, % at 10 µM | 360,000 tested, 0.98% active;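 active means compounds whose plate-normalised and pattern-corrected inhibition of the luciferase reporter signal at the single screening dose is 50% or more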
# Mdm2-MdmX confirm: retested Mdm2-MdmX interaction blockers, confirmation, cell-based, luminescence, single concentration, set 2. shares compounds with HIF-2a block. SaOS-2 split-luciferase Mdm2/MdmX complementation. inhibition, % at 8 µM. 740 tested, 99% active;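 active means mean inhibition of the luminescence signal across two replicates at or above 26 percent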
# HIF-2a inh conf: HIF-2a reporter inhibitor retest, confirmation, luminescence, 786-0 RCC cells; 1,800 tested, 56% active; shares compounds with HIF-2a block; AID 651580, 2012; HIF-2a luciferase reporter luminescence, overnight; inhibition, % at 18.8 µM;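 active means mean inhibition across four replicates of at least 40 percent at the single tested concentration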
# HIF-1a counter: HIF-1a luciferase reporter signal reduction – MiaPaCa-2 cells, single concentration, counter-screen for HIF-2a inhibitor project, confirmation | MiaPaCa-2 HIF-1a luciferase reporter, desferoxamine, overnight | inhibition, % at 18.8 µM | 1,800 tested, 72% active | shares compounds with HIF-2a block;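 active means mean inhibition of the reporter signal across four replicates at the single tested dose of 50% or more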
# The depositor's hits bear a star; ? = inconclusive; · = no result shown. The list is not random: actives were taken first. Their share in the collection is about 3.4%.
SMILES,TRPM1 prom inh,EBV LMP1 NFkB,TWEAK Fn14 block,HIF-2a block,Shn3 inh set2,TROY signal inh,HIF-2a inh conf,HIF-1a counter,others
Cc1cc(C)c(C(CC(=O)c2cccs2)C(C#N)C#N)c(C)c1 (stereo not drawn),-39,-47,66*,76*,-49,-24,-39,102*,
Cc1ccc(NC(=O)CN(C)C(=O)Cn2ncc(Cl)c(Cl)c2=O)cc1,90*,88*,96*,97*,71,31,100*,106*,
CC1Sc2ccc(S(=O)(=O)N(C)Cc3ccccc3)cc2NC1=O (stereo not drawn),1,-1,17,9,9,28,·,·,
O=[N+]([O-])c1ccc(NC(=S)NCCc2ccc(Cl)cc2)cc1,4,1,60*,-21,-1,57*,·,·,Mdm2-MdmX confirm=97*
CN(C)CCNC(=O)/C=N/O,-20,6,1,-6,36,-11,·,·,
C#CCN(C[C@@H]1[C@@H](OC(=O)NCc2ccccc2F)[C@@H](OC(=O)NCc2ccccc2F)Cn2c(=O)ccc(=O)n21)S(=O)(=O)c1ccc(C)cc1,·,61*,107*,95*,96*,61*,97*,106*,
COc1ccc(-c2cc(C(=O)N(C)Cc3cccc(OC)c3OC)c3ccccc3n2)cc1OC,-17,9,7,-6,23,-1,·,·,
NC(CS(=O)O)C(=O)O (stereo not drawn),-5,3,2,0,0,12,·,·,
CCOc1ncccc1C(=O)OCC(=O)NC1CCCCCC1,-2,-5,-1,19,-23,-9,·,·,
O=C(Oc1cccc(Nc2ncnc3ccccc23)c1)c1cccnc1,-17,4,9,-10,9,15,·,·,
CCN(CC(=O)Nc1c(F)cccc1F)C(=O)c1ccc(Cl)c(S(=O)(=O)N2CCCCC2)c1,2,9,-13,14,20,-13,·,·,
O=C(NC1CCCCCC1)c1ccc([N+](=O)[O-])s1,71*,-13,-7,60*,-6,-41,74*,77*,
O=C(Nc1ccc(N2CCOCC2)c(Cl)c1)c1ccc([N+](=O)[O-])o1,?,-73,1,81*,81,-24,29,77*,
Cn1cncc1C#Cc1c(C=O)[nH]c2ccccc12,62*,6,6,43*,8,8,38,88*,
O=C(/C(=C/c1ccc(Cl)cc1)c1nc2ccccc2[nH]1)c1cccs1,95*,3,0,93*,88*,-49,·,·,Mdm2-MdmX confirm=102*
O=[N+]([O-])c1cc(Cl)ccc1Sc1cccc2cccnc12,20,6,9,-14,-2,-4,·,·,
Cc1coc2cc3oc(=O)c(CC(=O)N[C@@H](CC(C)C)C(=O)O)c(C)c3cc12,-9,5,2,46*,-4,3,-2,-3,
CCC(C)[C@H](N)C(=O)N[C@H]1CCC2C3CC=C4C[C@@H](O)CC[C@]4(C)C3CC[C@@]21C (stereo partly drawn),·,-11,11,86*,18,0,-1,50*,
CC1CCCCC12NC(=O)N(CC(=O)c1ccc3c(c1)OCO3)C2=O (stereo not drawn),-7,-5,-5,-60,-19,-21,·,·,
O=C(/C(=C\c1ccccc1)c1nc2ccccc2[nH]1)c1ccc(Cl)cc1,20,-44,45,64*,-65,-60,-155,100*,
CCC(C(=O)NC(C)CCc1ccco1)n1nc(C)n2c(cc3occc32)c1=O (stereo not drawn),0,15,7,20,9,9,·,·,
CCOc1ccc(/C=N/NS(=O)(=O)c2ccc(C)cc2)cc1OC,-8,0,-7,19,7,15,·,·,
COc1ccc(OC)c(CNc2ncc(-c3cccc([N+](=O)[O-])c3)n2C)c1,-4,2,-4,-12,28,-1,·,·,
Cc1ccc(-c2nc3ncccc3o2)cc1NC(=O)c1ccc([N+](=O)[O-])o1,82*,-29,5,54*,-37,-2,-7,102*,
CCn1c(SC)nnc1C1CCCN(CC(=O)Nc2ccccc2N2CCOCC2)C1 (stereo not drawn),6,-4,-15,12,3,-16,·,·,
SMILES,TRPM1 prom inh,EBV LMP1 NFkB,TWEAK Fn14 block,HIF-2a block,Shn3 inh set2,TROY signal inh,HIF-2a inh conf,HIF-1a counter,others
CS(=O)(=O)c1nc(-c2ccc(F)cc2)cc(C(F)(F)F)n1,97*,-25,86*,95*,89*,52*,55*,102*,
Cc1cc(O)c(C)c(O)c1/C=N/NC(=O)c1cccnc1,17,-1,-8,22,30,5,·,·,
Cc1ccc2[nH]c(=S)cc(C)c2c1,10,5,-2,1,-13,6,·,·,
Cc1ccc(CC(=O)NCC(O)c2ccccc2)cc1 (stereo not drawn),-5,-19,2,-33,-11,-7,·,·,
c1ccc2c(c1)-c1nc3ccccc3cc1C2N1CCOCC1 (stereo not drawn),-2,0,-3,-172,-20,-62,·,·,
COc1ccc(C(=O)Nc2nc3ccccc3[nH]2)cc1,44,55*,89*,49*,17,69*,64*,68*,
CCC1(O)C(=O)OCc2c1cc1n(c2=O)Cc2cc3cc(O)ccc3nc2-1 (stereo not drawn),70*,86*,70*,52*,29,76*,17,102*,
O=C(O)/C=C/C(=O)c1ccc2c(c1)CCc1ccccc1-2,·,4,22,50*,81,-27,57*,103*,
CN(C)CC(C(=O)c1ccccc1)c1ccccc1 (stereo not drawn),91*,78*,79*,86*,95*,33,25,96*,Mdm2-MdmX confirm=103*
CC(=O)OCCNc1cc(Sc2nc3ccccc3[nH]2)c2nonc2c1[N+](=O)[O-],80*,14,46,95*,98*,34,78*,71*,
COc1cc2c(cc1N)-c1ccc(N)cc1C2,-61,-19,-6,-128,-46,-56,·,·,
CCCc1c(C(=O)Nc2ccc(N3CCOCC3)cc2)cnn1-c1ccccc1,1,2,0,-18,-1,-6,·,·,
CCC(=O)Nc1c(S(=O)(=O)c2ccc(C)cc2)c2nc3ccccc3nc2n1C(C)c1ccccc1 (stereo not drawn),-4,6,35,20,5,34,·,·,
